CHT block: human CHT choline transport inhibition | Q9GZV3 | CHT-expressing cells, membrane potential dye, choline response; active compounds read low | B-score at 10 µM | 0.86% of 310,000 active;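 active = B-score over 3 SD under the library average, and starting fluorescence ratio not unusually high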;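 also: choline stimulus applied at its EC90 after an EC20 pre-addition; B-score computed on integrated fluorescence ratio after choline addition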
TMEM16A inh: blocks the mouse calcium-activated chloride channel TMEM16A; Q8BHY3; normalized B-score (activity score, 25-100; higher = stronger inhibition) at 10 µM; HEK293 TMEM16A/YFP iodide influx fluorescence, ionomycin; 1.2% of 310,000 active;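 active = ratio plate-corrected score three or more library SD toward inhibition, starting fluorescence score within five deviations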;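 also: score derived from kinetic fluorescence span divided by baseline fluorescence per well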
CHT PAM: allosteric activators of human choline transporter CHT; Q9GZV3; CHT-expressing cells, membrane potential dye, choline EC20; active compounds read high; LV-AA mutant CHT in HEK293 cells; AID 488977; B-score at 10 µM; 0.49% of 310,000 active;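 active = initial fluorescence not abnormally high and integrated response B-score, plate-corrected, over 3 SD above library mean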
ANO1 activ: mouse TMEM16A channel activation, primary screen; B-score at 10 µM; Q8BHY3; HEK293 TMEM16A/YFP-H148Q/I152L, iodide quench fluorescence; active compounds read low; AID 623877; 0.3% of 340,000 active;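 active = fluorescence-ratio B-score plate-corrected deviation score at least 3 library SD below zero, with starting fluorescence score within 5 deviations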;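 also: channel opened by trigger with iodide after compound preincubation; score built on the fluorescence ratio of max minus min over baseline; more negative score means more quench and so TMEM16A activation or potentiation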
IDE inh: cellular human IDE inhibition | AID 434962 | inhibition, % at 5.59 µM | P14735 | HEK cells, FAbetaB cleavage, fluorescence polarization | 0.41% of 320,000 active;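 active = percent inhibition above the average of all tested compounds plus 3 SD, set per screening campaign, cut at about 16% in these data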;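 also: IDE supplied by intact live HEK cells; FP after avidin binding of uncleaved biotin substrate so inhibition keeps polarization high; 0% = DMSO wells and 100% = 60 µM reference IDE inhibitor Ii1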
IDE cell activ: activators of human insulin-degrading enzyme in cells; 0.073% of 340,000 active; activation, % at 5.96 µM; HEK cells, FAbeta-B cleavage, fluorescence polarization; 0% vehicle, 100% cell-free pure enzyme wells; P14735;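 active = activation above the mean of all tested compounds plus 3 SD, set per screening campaign, cut at about 17% in these data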
CHT act confirm: confirmation of human choline transporter (CHT) activators | shares compounds with CHT PAM | CHT-expressing cells, membrane potential dye fluorescence (FDSS); % of choline EC20–EC90 response window; HEK293 expressing CHT LV-AA mutant; choline added at its EC20 | activation, % at 10 µM | 91% of 2,500 active;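 active = primary screen active, with duplicate mean activation above negative control mean plus 3 SD, cut at about 11% in these data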
HEK293 MP dye: activity in parental HEK293 cells lacking CHT; membrane potential dye fluorescence (FDSS); measured after EC20 choline addition; 62% of 2,500 active; shares compounds with CHT PAM; ratio readout change at 10 µM, hits read low;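 active = duplicate-averaged ratio beyond 3 SD from buffer wells, up or down, though filed actives are nearly all decreases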
Starred values were filed as active, the others as inactive; i = inactive; . = no result shown. This is a sample that favours compounds with a hit; in the whole collection about 2.7% have one here.

SMILES	CHT block	TMEM16A inh	CHT PAM	ANO1 activ	IDE inh	IDE cell activ	CHT act confirm	HEK293 MP dye
COc1cc2nc(N3CCN(c4cc(C)ccc4C)CC3)nc(N)c2cc1OC	i	i	i	i	-2	4	.	.
C=CCOC(=O)C1=C[C@@H](c2ccc(Br)cc2)[C@H](CCCO)[C@@H](OCC)O1	i	i	6.7*	i	0	-3	25*	i
Nc1ccc(Br)c[n+]1Cc1cccc2cccnc12	i	i	i	i	-2	4	34*	-46*
Cc1c(C)c2ccc(OC(C)C(=O)NCCCn3ccnc3)c(C)c2oc1=O (centres undefined)	i	i	i	i	-2	2	62*	-36*
C=C[C@](C)(CC[C@@]1(C)C(C)CC(OC2OC(C)C(OC3OC(COC(C)=O)C(O)C(O)C3O)C(O)C2O)[C@@]2(C)C(C)=CCCC12)OC1OC(C)C(O[C@@H]2O[C@@H](C)C(O)C(O)[C@H]2O)C(O)C1O (some centres undefined)	.	.	.	i	-7	5	.	.
CC1CCCCN1C(=O)COC(=O)c1cc(Cl)c2c(c1)OCO2 (centres undefined)	.	.	.	i	.	-1	.	.
COc1cccc(CNC(=O)c2ccncc2)c1	i	i	i	i	1	4	.	.
O=C(Nc1ncn[nH]1)c1ccc(Cl)c(Cl)c1	.	.	.	i	.	5	.	.
CC(C)(C)c1cc(OC(=O)C2CCCC2)ccc1O	i	i	i	i	1	4	.	.
COCc1c(C#N)c(NCCc2ccccc2)nc(C)c1[N+](=O)[O-]	i	i	i	i	-2	1	.	.
N#CC(=C(c1ccccc1)c1ccccc1)c1ccccc1	.	.	.	i	.	3	.	.
COc1ccc(CCN(Cc2cc3cc(C)c(C)cc3nc2Cl)C(=O)C2CC2)cc1	i	i	9.2*	i	3	1	-4	i
c1ccc2c(c1)[nH]c1c(NCC3CCCO3)ncnc12 (centres undefined)	i	i	i	i	1	-3	.	.
CCCN1C(=O)/C(=C/c2c(NCCCOC(C)C)nc3c(C)cccn3c2=O)SC1=S	i	i	i	i	-2	0	.	.
CCN1CCN(c2nc3c(C)cccn3c(=O)c2/C=C(\C#N)C(=O)NCCOC)CC1	i	i	8.7*	i	-1	3	60*	-62*
CC(=O)NCCc1nc2ccccc2n1CCOc1cccc(C)c1	i	i	i	i	2	-1	.	.
Cc1ccccc1N1CCN(C2CCCN(C(=O)c3csc(C(C)C)n3)C2)CC1 (centres undefined)	i	i	i	i	-6	-4	.	.
COc1ccc2nc(N3CCOCC3)cc(C)c2c1	i	i	8.4*	i	-2	5	58*	-57*
C=CC[n+]1c(-c2ccc(OC)c(OC)c2)csc1NNC(=O)Nc1ccccc1	i	100*	i	i	5	-2	8	i
CN(C)c1ccc(C(=O)/C=C/c2cccnc2)cc1	i	i	i	i	6	5	.	.
CCOc1ccc(NC(=O)c2cccc(NC(C)=O)c2)cc1S(=O)(=O)N1CCCC1	.	.	.	i	.	-1	.	.
CN(C)CCNC(=O)c1cc2c(=O)n(C)c3ccccc3c2n1C	i	i	i	i	7	2	42*	-33*
